Assay [1] in a line: qHTS of pediatric cancer cell lines to identify multiple opportunities for drug repurposing: Primary screen for SJ-GBM2 cells (AID 1347091). Also: potency is read from the fitted curve at half-maximal effect. The procedure, abridged: (§1)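 Eight- or eleven-point concentration series, 48 h treatment at 37 degrees C in growth media; readout CellTiter-Glo luminescence. Potency and efficacy were taken from the concentration-response curves.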
Background: qHTS replaces the single test concentration by a dilution series.

A short description of assay [2]: qHTS of pediatric cancer cell lines to identify multiple opportunities for drug repurposing: Primary screen for A673 cells (AID 1347092). Also: nearly all actives have a fitted effect of over 45% in size. Also: potency is read from the fitted curve at half-maximal effect. The procedure, abridged: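 A673 cells (500-1,000 cells/well) were treated 48 hours at 37 degrees C with compounds at 11-point (0.78 nM to 46 µM) or 8-point (0.59 nM to 46 µM) dilutions. Viability read by CellTiter-Glo luminescence; concentration-response curves fitted.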

Assay [3] in a line: qHTS of pediatric cancer cell lines to identify multiple opportunities for drug repurposing: Primary screen for SK-N-MC cells (AID 1347093). Also: potency is read from the fitted curve at half-maximal effect. The essentials: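 Metabolically active cells were quantified by ATP-dependent luminescence (CellTiter-Glo, 15 min at room temperature) following 48 h treatment. Cells had been plated at 500-1,000 per well and settled for 5 h beforehand.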

A short description of assay [4]: qHTS of pediatric cancer cell lines to identify multiple opportunities for drug repurposing: Primary screen for BT-37 cells (AID 1347094). Also: potency is read from the fitted curve at half-maximal effect. The procedure, abridged:
(§2)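 Phenotypic viability qHTS, 48 h compound exposure, CellTiter-Glo luminescence read-out; multi-concentration dosing so that potency and efficacy derive directly from the primary screen's curves.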

The nature of assay [5]: qHTS of pediatric cancer cell lines to identify multiple opportunities for drug repurposing: Primary screen for NB-EBc1 cells (AID 1347095). Also: potency is read from the fitted curve at half-maximal effect. The essentials:
as §2

Assay [6] is described as follows: qHTS of pediatric cancer cell lines to identify multiple opportunities for drug repurposing: Primary screen for Saos-2 cells (AID 1347097). Also: nearly all actives have a fitted effect of over 40% in size. Also: potency is read from the fitted curve at half-maximal effect. The essentials:
as §2

Assay [7] is described as follows: qHTS of pediatric cancer cell lines to identify multiple opportunities for drug repurposing: Primary screen for U-2 OS cells (AID 1347096). Also: nearly all actives have a fitted effect of over 50% in size. Also: potency is read from the fitted curve at half-maximal effect. The procedure, abridged: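 Cells (500-1,000/well) in growth media were settled 5 h at 37 degrees C, then given compounds for 48 h. Viability was read as CellTiter-Glo luminescence. Primary runs used MIPE at 11 points (0.78 nM-46 µM) and NPC at 8 points (0.59 nM-46 µM); follow-ups used 11 points.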

Assay [8] in a line: qHTS of pediatric cancer cell lines to identify multiple opportunities for drug repurposing: Primary screen for SK-N-SH cells (AID 1347098). Also: nearly all actives have a fitted effect of over 65% in size. Also: potency is read from the fitted curve at half-maximal effect. The procedure, abridged:
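Cells (500-1,000/well) rested 5 h, then received compounds for 48 h; metabolically active cells were measured by CellTiter-Glo luminescence. Final concentrations spanned up to 46 µM (MIPE, 11-point) or 0.59 nM-46 µM (NPC, 8-point) in primary screens, 11-point in follow-ups.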

A short description of assay [9]: qHTS of pediatric cancer cell lines to identify multiple opportunities for drug repurposing: Primary screen for NB1643 cells (AID 1347099). Also: nearly all actives have a fitted effect of over 50% in size. Also: potency is read from the fitted curve at half-maximal effect. The essentials: as §2
A short description of assay [10]: qHTS of pediatric cancer cell lines to identify multiple opportunities for drug repurposing: Primary screen for DAOY cells (AID 1347090). Also: series mostly up to about 46 µM; nearly all actives have a fitted effect of over 55% in size. The procedure, abridged: as §1

The structures appear in SMILES notation. Where “and” joins values, the source holds several entries; their conditions need not be identical. Equal values may be shown once. Records with an inconclusive call do not appear. Calls of active or inactive are those of the source. Calls follow the shape of the dose curve; as a rule, active = well fitted curve in the direction sought with a large enough effect; inconclusive = small, poorly fitted or top-dose-only effect, or another doubt; inactive = no such curve, though single readings can be large; an effect the other way counts as inactive or inconclusive.

On to `CC[C@]1(O)C[C@H]2CN(CCc3c([nH]c4ccccc34)[C@@](C(=O)OC)(c3cc4c(cc3OC)N(C=O)[C@H]3[C@@](O)(C(=O)OC)[C@H](OC(C)=O)[C@]5(CC)C=CCN6CC[C@]43[C@@H]65)C2)C1`, for which the Potency was 1 nM (active) and 84.1 nM (active) in assay [1]; 4.7 nM (active) and 5.3 nM (active) in assay [2]; 11.8 nM (active) and 6.7 nM (active) in assay [3]; 21.7 nM (active) and 17.4 nM (active) in assay [4]; 9.3 nM (active) and 237 nM (active) in [5]; 0.0235 µM (active) in assay [6].

As to `O=P(O)(O)C(O)(Cn1ccnc1)P(=O)(O)O`, the Potency result in [1], in assay [2], in [3], in [4], in assay [5] and in [7] was “inactive” each time. In addition, the Potency entry in [6], in assay [8] and in [9] was “inactive” in each case.

Turning to `COc1c2occc2cc2ccc(=O)oc12`, the Potency result in assay [1], in assay [2], in assay [3], in [4], in assay [5] and in assay [7] was “inactive” each time. For the same compound, the Potency result in [6], in [8] and in assay [9] was “inactive” each time.

`Cc1ccc(C(=O)c2cc(O)c(O)c([N+](=O)[O-])c2)cc1`: the Potency result in assay [10], in assay [7], in assay [8] and in [9] was “inactive” each time. For the same compound, the Potency in assay [2] was 11.8 µM (active); in assay [3] it was 23.7 µM (active) and 18.7 µM (active).

Take `Nc1ncn([C@H]2C[C@H](O)[C@@H](CO)O2)c(=O)n1`: the Potency result in assay [1], in assay [2], in [3], in assay [4], in assay [5] and in assay [7] was “inactive” in each case. The Potency entry in assay [6], in assay [8] and in assay [9] was “inactive” each time.

Regarding `O=c1c(O)c(-c2cc(O)c(O)c(O)c2)oc2cc(O)cc(O)c12`, the Potency entry in [10], in assay [1], in assay [5], in assay [7], in [8] and in [9] was “inactive” throughout.

Turning to `Cc1ccc(C)c(OCCCC(C)(C)C(=O)O)c1`, the Potency entry in assay [10], in assay [1], in [4], in assay [5], in assay [7] and in assay [6] was “inactive” throughout. In addition, in [8], the Potency entry was “inactive”.

`CC(C)[N+]1(C)[C@@H]2CC[C@H]1CC(OC(=O)C(CO)c1ccccc1)C2` (some centres not stated): the Potency entry in assay [1], in [4], in assay [5], in [7], in assay [6] and in [8] was “inactive” each time. Further, the Potency in [2] is 9.35 µM (active); in assay [3] it was 9.35 µM (active); in assay [9], 11.8 µM (active).

Consider `CC(C)Oc1ccc2c(=O)c(-c3ccccc3)coc2c1`, for which the Potency entry in assay [1], in assay [2], in assay [3], in [4], in [5] and in assay [7] was “inactive” each time. Moreover, the Potency result in assay [6], in assay [8] and in assay [9] was “inactive” each time.

Turning to `CC(C)(S)[C@@H](N)C(=O)O`, the Potency entry in assay [1], in [2], in [3], in assay [4], in assay [5] and in [7] was “inactive” in each case. The Potency result in assay [6], in [8] and in assay [9] was “inactive” in each case.

For `Clc1ccc(C(Cn2ccnc2)OCc2ccc(Sc3ccccc3)cc2)c(Cl)c1` (configuration not stated), the Potency entry in assay [10], in assay [1], in [4], in assay [5], in [7] and in [8] was “inactive” throughout.

Regarding `COc1cc(Nc2c(C#N)cnc3cc(OCCCN4CCN(C)CC4)c(OC)cc23)c(Cl)cc1Cl`, the Potency in assay [1] is 23.7 µM (active); in assay [2], 10.6 µM (active) and 11.8 µM (active); in assay [3], 2.11 µM (active) and 1.87 µM (active); in assay [4] it was 17.4 µM (active); in assay [7], 21.1 µM (active); in assay [6], 8.33 µM (active). For the same compound, in assay [8], the Potency was 6.12 µM (active). Further, the Potency entry in [5] was “inactive”.

With `Oc1ccc(OCc2ccccc2)cc1`, the Potency entry in [1], in assay [2], in assay [3], in [4], in assay [5] and in assay [7] was “inactive” each time. For the same compound, the Potency entry in assay [6], in assay [8] and in [9] was “inactive” each time.

Take `NNc1nncc2ccccc12`: the Potency result in assay [1], in assay [2], in assay [3], in assay [4], in assay [5] and in [7] was “inactive” each time. The Potency entry in [6], in assay [8] and in [9] was “inactive” in each case.

Regarding `C[Se]CCC(N)C(=O)O` (configuration not stated), the Potency entry in [1], in assay [2], in assay [4], in assay [5], in [7] and in assay [6] was “inactive” throughout. Also, in assay [8], the Potency entry is “inactive”. Besides, the Potency in assay [3] was 54 µM (active).

As for `O=C1NC(=O)C(c2ccccc2[N+](=O)[O-])=C1Nc1ccc(O)c(Cl)c1`, the Potency result in assay [10], in assay [4], in [5], in assay [7] and in [6] was “inactive” throughout. The Potency in assay [2] is 5.9 µM (active); in assay [3], 0.118 µM (active).

For the compound `CC(=O)Nc1ccc(O)cc1`, the Potency entry in assay [1], in [2], in assay [3], in [4], in assay [5] and in assay [7] was “inactive” in each case. Also, the Potency entry in assay [6], in assay [8] and in assay [9] was “inactive” throughout.

Consider `N[C@@H](Cc1cc(I)c(Oc2cc(I)c(O)c(I)c2)c(I)c1)C(=O)O`, for which the Potency result in assay [1], in [2], in [3], in [4], in assay [5] and in assay [7] was “inactive” in each case. For the same compound, the Potency entry in assay [6], in assay [8] and in [9] was “inactive” throughout.

Regarding `CC1(C)NC(=O)N(c2ccc([N+](=O)[O-])c(C(F)(F)F)c2)C1=O`, the Potency entry in assay [1], in assay [2], in assay [3], in [4], in assay [5] and in [7] was “inactive” in each case. The Potency result in assay [6], in assay [8] and in assay [9] was “inactive” each time.

As for `CCC[C@@H]1C[C@@H](C(=O)N[C@@H]([C@H]2O[C@H](SC)[C@H](O)[C@@H](O)[C@H]2O)[C@@H](C)O)N(C)C1`, the Potency result in assay [1], in assay [2], in assay [3], in [4], in assay [5] and in assay [7] was “inactive” throughout. Besides, the Potency entry in assay [6], in [8] and in [9] was “inactive” in each case.

The values are drawn from PubChem BioAssay (NCATS).
